# Measured values taken from the supplement of paper PMC11001985.
# Unmarked numbers belong to inactive results.
# Compound: C#CCNC(=O)CCSSCCC(=O)NCCc1ccc(C=O)c(C=O)c1
# Assay: lysine labeling ratio R10:1 (500 µM / 50 µM probe), SILAC-ABPP in living cells; higher = lower intrinsic lysine reactivity toward the probe, active = 2 or less
# Settings: HeLa; probe concentrations 500 vs 50 µM
# Outline: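 R, given per lysine, is the filtered median high-probe/low-probe MS1 peptide ratio, with the median then taken across forward and reverse replicates. Cells were living SILAC light and heavy HeLa cells in PBS at room temperature, labelled with 50 µM or 500 µM of an alkyne-tagged, disulfide-linked lysine probe. The ceiling applied is 20.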
# UniProt Q96IZ0, sequence (Q96IZ0 whole entry): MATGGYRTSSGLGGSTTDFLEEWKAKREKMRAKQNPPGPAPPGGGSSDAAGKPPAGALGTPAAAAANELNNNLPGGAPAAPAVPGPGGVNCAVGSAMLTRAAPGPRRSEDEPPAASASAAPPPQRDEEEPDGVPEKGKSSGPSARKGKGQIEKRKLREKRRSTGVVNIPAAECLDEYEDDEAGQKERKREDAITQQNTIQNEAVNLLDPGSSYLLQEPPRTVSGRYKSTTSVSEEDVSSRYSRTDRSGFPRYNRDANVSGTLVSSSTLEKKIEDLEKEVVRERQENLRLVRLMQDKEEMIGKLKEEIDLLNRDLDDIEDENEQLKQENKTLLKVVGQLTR
# UniProt P02787, sequence (P02787 whole entry): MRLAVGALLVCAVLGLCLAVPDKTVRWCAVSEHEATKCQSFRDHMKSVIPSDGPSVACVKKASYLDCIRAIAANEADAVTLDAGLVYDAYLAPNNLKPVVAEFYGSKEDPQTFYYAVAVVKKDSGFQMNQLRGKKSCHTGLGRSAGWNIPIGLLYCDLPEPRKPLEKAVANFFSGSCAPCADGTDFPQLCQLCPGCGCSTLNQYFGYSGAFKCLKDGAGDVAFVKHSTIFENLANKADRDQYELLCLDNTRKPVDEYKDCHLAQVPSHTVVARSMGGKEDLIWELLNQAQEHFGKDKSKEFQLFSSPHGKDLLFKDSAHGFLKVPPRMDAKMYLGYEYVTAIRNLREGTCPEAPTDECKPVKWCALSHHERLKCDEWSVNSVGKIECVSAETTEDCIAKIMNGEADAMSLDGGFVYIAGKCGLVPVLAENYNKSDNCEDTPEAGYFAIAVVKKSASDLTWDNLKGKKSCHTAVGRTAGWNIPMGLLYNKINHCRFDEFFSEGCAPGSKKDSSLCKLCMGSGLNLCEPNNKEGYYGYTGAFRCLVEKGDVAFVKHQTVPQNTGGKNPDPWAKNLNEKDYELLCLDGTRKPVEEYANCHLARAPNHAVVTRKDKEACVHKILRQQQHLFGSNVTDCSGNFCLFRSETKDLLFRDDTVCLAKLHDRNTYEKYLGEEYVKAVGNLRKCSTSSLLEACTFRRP
# UniProt P17813, sequence (P17813 whole entry): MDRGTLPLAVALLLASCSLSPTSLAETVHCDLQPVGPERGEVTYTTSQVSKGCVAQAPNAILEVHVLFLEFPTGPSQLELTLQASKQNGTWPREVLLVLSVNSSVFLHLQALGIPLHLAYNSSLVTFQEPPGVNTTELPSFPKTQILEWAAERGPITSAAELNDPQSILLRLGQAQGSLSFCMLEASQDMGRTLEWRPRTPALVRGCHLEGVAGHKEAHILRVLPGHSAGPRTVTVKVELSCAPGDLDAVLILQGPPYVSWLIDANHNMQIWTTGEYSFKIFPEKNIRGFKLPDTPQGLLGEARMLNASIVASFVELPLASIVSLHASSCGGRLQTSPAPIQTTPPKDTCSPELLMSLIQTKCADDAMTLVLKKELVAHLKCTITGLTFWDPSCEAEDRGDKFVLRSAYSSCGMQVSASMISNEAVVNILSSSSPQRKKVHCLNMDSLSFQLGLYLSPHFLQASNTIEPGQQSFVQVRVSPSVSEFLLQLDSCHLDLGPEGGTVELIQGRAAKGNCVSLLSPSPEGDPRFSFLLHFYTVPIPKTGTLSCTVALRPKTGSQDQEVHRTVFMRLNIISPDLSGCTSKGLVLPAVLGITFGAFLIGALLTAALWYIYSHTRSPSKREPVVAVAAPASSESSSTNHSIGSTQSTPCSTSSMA
# UniProt P21333, sequence (P21333 whole entry): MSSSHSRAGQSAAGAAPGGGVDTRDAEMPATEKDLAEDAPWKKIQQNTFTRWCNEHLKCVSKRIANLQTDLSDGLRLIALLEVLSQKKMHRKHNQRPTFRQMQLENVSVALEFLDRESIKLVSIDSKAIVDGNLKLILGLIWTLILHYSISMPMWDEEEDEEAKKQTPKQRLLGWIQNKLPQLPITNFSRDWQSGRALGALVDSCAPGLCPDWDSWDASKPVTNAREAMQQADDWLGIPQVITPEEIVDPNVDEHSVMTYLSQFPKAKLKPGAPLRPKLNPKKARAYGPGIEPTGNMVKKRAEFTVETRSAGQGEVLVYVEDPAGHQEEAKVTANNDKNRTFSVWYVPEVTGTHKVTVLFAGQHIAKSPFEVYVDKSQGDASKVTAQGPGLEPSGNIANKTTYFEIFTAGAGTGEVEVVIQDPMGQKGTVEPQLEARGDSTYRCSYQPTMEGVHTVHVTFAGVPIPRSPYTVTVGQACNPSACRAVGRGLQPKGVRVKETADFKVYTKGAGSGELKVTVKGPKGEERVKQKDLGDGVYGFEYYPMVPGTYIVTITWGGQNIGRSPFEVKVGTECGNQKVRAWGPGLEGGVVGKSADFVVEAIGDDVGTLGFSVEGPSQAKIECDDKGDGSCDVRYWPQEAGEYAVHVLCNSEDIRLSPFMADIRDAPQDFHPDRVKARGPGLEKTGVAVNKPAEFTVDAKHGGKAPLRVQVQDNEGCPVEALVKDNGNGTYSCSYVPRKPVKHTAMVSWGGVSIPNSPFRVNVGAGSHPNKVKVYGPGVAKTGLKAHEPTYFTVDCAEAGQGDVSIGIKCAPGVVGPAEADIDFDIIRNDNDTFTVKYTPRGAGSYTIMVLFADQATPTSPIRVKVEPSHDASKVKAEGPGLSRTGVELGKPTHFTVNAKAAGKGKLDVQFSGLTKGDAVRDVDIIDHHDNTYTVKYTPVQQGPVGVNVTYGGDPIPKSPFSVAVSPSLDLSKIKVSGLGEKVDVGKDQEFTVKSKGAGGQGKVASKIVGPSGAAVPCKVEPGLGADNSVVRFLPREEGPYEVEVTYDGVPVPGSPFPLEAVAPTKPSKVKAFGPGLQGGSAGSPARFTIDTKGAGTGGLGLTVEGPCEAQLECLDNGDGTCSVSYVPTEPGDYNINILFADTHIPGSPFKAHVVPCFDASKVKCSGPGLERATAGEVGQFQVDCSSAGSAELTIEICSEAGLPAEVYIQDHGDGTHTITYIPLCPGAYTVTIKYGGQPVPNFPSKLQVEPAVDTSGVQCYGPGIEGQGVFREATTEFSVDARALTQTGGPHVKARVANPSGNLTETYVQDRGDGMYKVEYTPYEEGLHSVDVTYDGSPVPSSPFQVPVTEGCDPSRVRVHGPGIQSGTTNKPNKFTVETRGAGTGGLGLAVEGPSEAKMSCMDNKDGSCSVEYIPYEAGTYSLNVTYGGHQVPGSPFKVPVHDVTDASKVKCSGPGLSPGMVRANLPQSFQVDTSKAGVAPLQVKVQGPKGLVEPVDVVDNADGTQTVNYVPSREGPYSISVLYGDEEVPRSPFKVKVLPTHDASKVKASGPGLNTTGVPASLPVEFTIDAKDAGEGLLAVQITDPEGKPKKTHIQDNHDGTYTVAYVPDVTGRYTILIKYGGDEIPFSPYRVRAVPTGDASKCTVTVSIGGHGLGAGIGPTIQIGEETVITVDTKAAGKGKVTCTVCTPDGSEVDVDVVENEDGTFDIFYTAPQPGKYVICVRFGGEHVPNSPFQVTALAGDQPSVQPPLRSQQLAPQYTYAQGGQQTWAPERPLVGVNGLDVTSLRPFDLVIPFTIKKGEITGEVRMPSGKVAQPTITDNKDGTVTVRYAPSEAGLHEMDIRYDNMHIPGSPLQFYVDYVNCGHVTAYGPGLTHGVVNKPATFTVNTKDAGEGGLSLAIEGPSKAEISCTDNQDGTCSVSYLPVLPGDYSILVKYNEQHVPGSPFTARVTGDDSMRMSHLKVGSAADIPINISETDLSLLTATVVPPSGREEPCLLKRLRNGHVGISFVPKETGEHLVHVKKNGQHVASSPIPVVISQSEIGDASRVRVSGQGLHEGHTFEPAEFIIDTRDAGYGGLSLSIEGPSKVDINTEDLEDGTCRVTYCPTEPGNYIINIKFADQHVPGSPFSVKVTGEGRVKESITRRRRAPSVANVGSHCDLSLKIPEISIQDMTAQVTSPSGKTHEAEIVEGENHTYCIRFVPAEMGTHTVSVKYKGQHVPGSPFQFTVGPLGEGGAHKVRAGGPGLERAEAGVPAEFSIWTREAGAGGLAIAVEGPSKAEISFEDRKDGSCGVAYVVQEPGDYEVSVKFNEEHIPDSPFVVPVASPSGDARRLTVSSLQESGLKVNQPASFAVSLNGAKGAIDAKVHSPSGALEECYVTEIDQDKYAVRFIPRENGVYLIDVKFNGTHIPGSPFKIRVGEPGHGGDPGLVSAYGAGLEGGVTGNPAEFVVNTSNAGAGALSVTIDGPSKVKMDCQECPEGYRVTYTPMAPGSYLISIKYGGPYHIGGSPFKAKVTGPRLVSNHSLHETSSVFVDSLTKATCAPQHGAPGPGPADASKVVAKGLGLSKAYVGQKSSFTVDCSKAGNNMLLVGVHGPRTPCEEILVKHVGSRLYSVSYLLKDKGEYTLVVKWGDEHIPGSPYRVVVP
# UniProt P20618, sequence (P20618 whole entry): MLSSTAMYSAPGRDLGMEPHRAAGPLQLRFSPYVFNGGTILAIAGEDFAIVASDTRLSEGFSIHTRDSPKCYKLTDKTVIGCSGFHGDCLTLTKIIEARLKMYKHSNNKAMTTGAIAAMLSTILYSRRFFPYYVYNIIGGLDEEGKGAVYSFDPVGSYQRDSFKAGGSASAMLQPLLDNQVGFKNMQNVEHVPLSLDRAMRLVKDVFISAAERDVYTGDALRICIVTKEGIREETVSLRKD
# UniProt Q9NP84, sequence (Q9NP84 whole entry): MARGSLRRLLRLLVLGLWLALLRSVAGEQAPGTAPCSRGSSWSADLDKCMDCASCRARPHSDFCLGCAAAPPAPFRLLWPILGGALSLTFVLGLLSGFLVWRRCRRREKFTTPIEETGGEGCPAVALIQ
row,Target,lysine labeling ratio R10:1
1,ENG (lysine site: K291) (UniProt P17813),5.59
2,ANPEP (lysine site: K379) (UniProt P15144),0.5 (active)
3,UniProt O95980 (lysine site: K230),1.91 (active)
4,AHNAK (lysine site: K134) (UniProt Q09666),1.99 (active)
5,IQGAP1 (lysine site: K104) (UniProt P46940),2.32
6,FLNA (lysine site: K1801) (UniProt P21333),3.7
7,SPTAN1 (lysine site: K1023) (UniProt Q13813),9.87
8,TF (lysine site: K135) (UniProt P02787),1.26 (active)
9,UniProt Q32P28 (lysine site: K363),4.24
10,UniProt P50281 (lysine site: K337),1.7 (active)
11,LAMB1 (lysine site: K1505) (UniProt P07942),3.69
12,PSMB1 (lysine site: K204) (UniProt P20618),2.46
13,UniProt P62888 (lysine site: K9),2.95
14,EEF2 (lysine site: K426) (UniProt P13639),3.49
15,UniProt Q9NP84 (lysine site: K48),4.2
16,PAWR (lysine site: K227) (UniProt Q96IZ0),1.06 (active)
17,NUCB1 (lysine site: K205) (UniProt Q02818),4.75
